Data on ten compounds can be found in PubChem BioAssay (NCI).

Each structure is given as a SMILES string. Values joined by “and” are separate entries in the source; they are usually repeats but may differ in a detail not shown here. Identical values can stand only once. This is part of a sample that, as a whole, favours compounds with a hit. Of some 83,000 tested, about 20% had one in any assay.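 Single-dose data. Exposure time 48 hours. Values below 10 considered active.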 Active and inactive are the calls of the source. Where a SMILES comes first, the peptide text is derived from it. The star is where a group is joined. Trt = c1ccc(C(c2ccccc2)(c2ccccc2)*)cc1; Cbz = O=C(OCc1ccccc1)*

Among the test systems are NCI-H23 lung; NCI-H226 lung; NCI-H322M lung; HOP-62 NSCLC; NCI-H460 lung; HOP-92 NSCLC; NCI-H522 lung; A549/ATCC NSCLC; 786-0 renal; COLO 205 colon.
What all share (test): NCI-60 one-dose screen, 48 h (100 = growth as untreated, 0 = no growth, -100 = all killed)

As for `COC(=O)C(CSC(c1ccccc1)(c1ccccc1)c1ccccc1)NC(=O)C(CC(N)=O)NC(=O)OCc1ccccc1` (stereo not drawn) (Cbz-Asn-Cys(Trt)-OMe; configuration not given here), the growth is 65.4% (inactive) in the assay with NCI-H23 lung (10 µM unless noted); 71.4% (inactive) with NCI-H226 lung (10 µM unless noted); 30.8% (inactive) in the assay with NCI-H322M lung (10 µM unless noted); 41.4% (inactive) in the assay on HOP-62 NSCLC (10 µM unless noted); 31.2% (inactive) in the assay on NCI-H460 lung (10 µM unless noted); 55.7% (inactive) in the assay on HOP-92 NSCLC (10 µM unless noted). Also, the growth is 51.5% (inactive) in the assay with NCI-H522 lung (10 µM unless noted), 41.4% (inactive) in the assay with A549/ATCC NSCLC (10 µM unless noted), 30.7% (inactive) in the assay with 786-0 renal (10 µM unless noted) and -50.8% (active) in the assay on COLO 205 colon (10 µM unless noted).

On to `CCOc1ccc(-c2nc3ccc(-c4nc5ccc(N6CCN(C)CC6)cc5[nH]4)cc3[nH]2)cc1`, for which the growth was -71.7% (active) in the assay on NCI-H23 lung (10 µM unless noted); -85.5% (active) in the assay with NCI-H226 lung (10 µM unless noted); -84.7% (active) in the assay on NCI-H322M lung (10 µM unless noted); -87.5% (active) with HOP-62 NSCLC (10 µM unless noted); -90.7% (active) in the assay on NCI-H460 lung (10 µM unless noted); -56.3% (active) in the assay with HOP-92 NSCLC (10 µM unless noted). The growth was -65.5% (active) in the assay with NCI-H522 lung (10 µM unless noted), -80.7% (active) in the assay with A549/ATCC NSCLC (10 µM unless noted), -90.6% (active) in the assay with 786-0 renal (10 µM unless noted) and -96.5% (active) with COLO 205 colon (10 µM unless noted).

In the case of `COc1cc(NS(C)(=O)=O)ccc1Nc1c2ccccc2nc2ccccc12`, the growth in the assay with NCI-H23 lung (2.5 µM) is 8.63% (active); in the assay on NCI-H23 lung (10 µM), -3.53% (active) [middle of 4 runs]; in the assay on NCI-H226 lung (10 µM unless noted) it was -8.63% [2.5 µM] (active); in the assay on NCI-H322M lung (10 µM unless noted), 83.9% [2.5 µM] (inactive); in the assay with HOP-62 NSCLC (10 µM unless noted), 18.2% [2.5 µM] (inactive); in the assay with NCI-H460 lung (10 µM unless noted), 4.6% [2.5 µM] (active). Also, the growth with HOP-92 NSCLC (2.5 µM) is 9.79% (active); with HOP-92 NSCLC (10 µM), 42.5% (inactive) and 10.3% (inactive); in the assay with NCI-H522 lung (2.5 µM), 43% (inactive); in the assay with NCI-H522 lung (10 µM) it was -47.9% (active) and 4% (active) and 37.2% (inactive); with A549/ATCC NSCLC (2.5 µM), 28.1% (inactive); with A549/ATCC NSCLC (10 µM), 12.9% (inactive) [middle of 4 runs]. The growth is -3.06% [2.5 µM] (active) with 786-0 renal (10 µM unless noted) and 39.7% [2.5 µM] (inactive) with COLO 205 colon (10 µM unless noted).

Consider `C[N+](C)=c1ccc2nc3c(cc(NCCCNc4cc5oc6cc(=[N+](C)C)ccc-6nc5c5ccccc45)c4ccccc43)oc-2c1`, for which the growth in the assay with NCI-H23 lung (10 µM unless noted) was -56.1% (active); with NCI-H226 lung (10 µM unless noted), 73.2% (inactive); in the assay on NCI-H322M lung (10 µM unless noted), 25.3% (inactive); in the assay on HOP-62 NSCLC (10 µM unless noted) it was 44.4% (inactive); in the assay on NCI-H460 lung (10 µM unless noted) it was -56.2% (active); with HOP-92 NSCLC (10 µM unless noted), 59% (inactive). Also, the growth with NCI-H522 lung (10 µM unless noted) was 32% (inactive); in the assay on A549/ATCC NSCLC (10 µM unless noted), 20.5% (inactive); in the assay with 786-0 renal (10 µM unless noted) it was -68.5% (active); in the assay on COLO 205 colon (10 µM unless noted) it was -64.9% (active).

Regarding `COC(=O)c1nc(=S)[nH]c(C(=O)OC)c1C(=O)c1ccc2ccccc2c1`, the growth with NCI-H23 lung (10 µM unless noted) is 97.9% (inactive); with NCI-H226 lung (10 µM unless noted), 86.9% (inactive); in the assay on NCI-H322M lung (10 µM unless noted), 97.7% (inactive); in the assay with HOP-62 NSCLC (10 µM unless noted), 106% (inactive); with NCI-H460 lung (10 µM unless noted), 111% (inactive); in the assay on HOP-92 NSCLC (10 µM unless noted) it was 101% (inactive). Besides, the growth is 102% (inactive) in the assay with NCI-H522 lung (10 µM unless noted), 120% (inactive) in the assay with A549/ATCC NSCLC (10 µM unless noted), 114% (inactive) in the assay with 786-0 renal (10 µM unless noted) and 96.8% (inactive) with COLO 205 colon (10 µM unless noted).

`COC(=O)[C@@]12OC[C@]34[C@H]([C@@H](O)[C@@H]1O)[C@@]1(C)[C@H](O)C(=O)C=C(C)[C@@H]1C[C@H]3OC(=O)C(OC(C)=O)[C@@H]24` (stereo partly drawn): the growth in the assay with NCI-H23 lung (10 µM unless noted) was -48.7% (active); in the assay on NCI-H226 lung (10 µM unless noted), -65.4% (active); in the assay on NCI-H322M lung (10 µM unless noted), -28.9% (active); in the assay with HOP-62 NSCLC (10 µM unless noted), -30.7% (active); in the assay with NCI-H460 lung (10 µM unless noted), -43.4% (active); in the assay with HOP-92 NSCLC (10 µM unless noted), -44.2% (active). Also, the growth in the assay on NCI-H522 lung (10 µM unless noted) was -60.1% (active); in the assay with A549/ATCC NSCLC (10 µM unless noted), -19.4% (active); in the assay with 786-0 renal (10 µM unless noted), -38.9% (active); in the assay on COLO 205 colon (10 µM unless noted), -64.3% (active).

Regarding `O=C(/C=C/c1cccc(Cl)c1)c1ccccc1`, the growth is 95.5% (inactive) and 97.5% (inactive) in the assay with NCI-H23 lung (10 µM unless noted); 94.2% (inactive) and 74.4% (inactive) in the assay on NCI-H226 lung (10 µM unless noted); 90.7% (inactive) and 81.9% (inactive) in the assay with NCI-H322M lung (10 µM unless noted); 112% (inactive) and 89.9% (inactive) in the assay with HOP-62 NSCLC (10 µM unless noted); 101% (inactive) and 95.9% (inactive) in the assay with NCI-H460 lung (10 µM unless noted); 88.1% (inactive) in the assay with HOP-92 NSCLC (10 µM unless noted). The growth was 82.3% (inactive) and 48.4% (inactive) in the assay on NCI-H522 lung (10 µM unless noted); 83.6% (inactive) and 86.7% (inactive) with A549/ATCC NSCLC (10 µM unless noted); 88.3% (inactive) and 77.5% (inactive) in the assay on 786-0 renal (10 µM unless noted); 115% (inactive) and 105% (inactive) in the assay on COLO 205 colon (10 µM unless noted).

For `CC(C)(C)CC(C)(C)c1ccc(OCCSC(=N)N)cc1`, the growth with NCI-H23 lung (10 µM unless noted) is 60.7% (inactive); with NCI-H226 lung (10 µM unless noted) it was 71.8% (inactive); with NCI-H322M lung (10 µM unless noted), 71.6% (inactive); with HOP-62 NSCLC (10 µM unless noted) it was 98.4% (inactive); in the assay on NCI-H460 lung (10 µM unless noted) it was 35% (inactive); in the assay with HOP-92 NSCLC (10 µM unless noted) it was 17.7% (inactive). The growth with NCI-H522 lung (10 µM unless noted) is 48.3% (inactive); in the assay with A549/ATCC NSCLC (10 µM unless noted), 77.2% (inactive); in the assay on 786-0 renal (10 µM unless noted), 28.2% (inactive); in the assay with COLO 205 colon (10 µM unless noted) it was -76.9% (active).

`O=C(Nc1cccc(Br)c1)Oc1cccc2cccnc12`: the growth with NCI-H23 lung (10 µM) was 106% (inactive); in the assay with NCI-H23 lung (100 µM) it was -21% (active); with NCI-H226 lung (10 µM), 106% (inactive); in the assay with NCI-H226 lung (100 µM) it was 63.1% (inactive); in the assay on NCI-H322M lung (10 µM) it was 117% (inactive); in the assay on NCI-H322M lung (100 µM), 84.9% (inactive). Moreover, the growth is 102% (inactive) in the assay on HOP-62 NSCLC (10 µM); 50.1% (inactive) with HOP-62 NSCLC (100 µM); 104% (inactive) in the assay with NCI-H460 lung (10 µM); 8.11% (active) in the assay on NCI-H460 lung (100 µM); 83% (inactive) with HOP-92 NSCLC (10 µM); 49.2% (inactive) with HOP-92 NSCLC (100 µM). The growth in the assay with NCI-H522 lung (10 µM unless noted) was -56.9% [100 µM] (active); with A549/ATCC NSCLC (10 µM) it was 99.1% (inactive); in the assay on A549/ATCC NSCLC (100 µM), 20.7% (inactive); with 786-0 renal (10 µM) it was 94.9% (inactive); with 786-0 renal (100 µM), 88.6% (inactive); in the assay on COLO 205 colon (10 µM) it was 117% (inactive). For the same compound, in the assay on COLO 205 colon (100 µM), the growth is 51.8% (inactive).

For the compound `O=[N+]([O-])c1ccc2c(N=Nc3ccc4ccccc4c3O)c(O)cc(S(=O)(=O)O)c2c1`, the growth in the assay on NCI-H23 lung (10 µM unless noted) is 101% (inactive); with NCI-H226 lung (10 µM unless noted), 103% (inactive); with NCI-H322M lung (10 µM unless noted) it was 65.1% (inactive); in the assay with HOP-62 NSCLC (10 µM unless noted), 97.5% (inactive); with NCI-H460 lung (10 µM unless noted) it was 102% (inactive); with HOP-92 NSCLC (10 µM unless noted), 101% (inactive). In addition, the growth in the assay on NCI-H522 lung (10 µM unless noted) is 105% (inactive); in the assay on A549/ATCC NSCLC (10 µM unless noted), 103% (inactive); in the assay on 786-0 renal (10 µM unless noted) it was 106% (inactive); in the assay with COLO 205 colon (10 µM unless noted) it was 104% (inactive).
